Results filed as inconclusive are left out. A number with no mark means an inactive call. Calls of active or inactive are those of the source. Calls come from the whole dose curve; as a rule, active = well fitted cell-killing curve with a large enough effect in the repeat runs; inconclusive = weak or mixed curves, or effect the other way; inactive = flat fitted curve, though single readings scatter.

Test [1] is described as follows: cAMP Responsive Elements (CRE) small molecule antagonists, cell-based qHTS assay: qHTS cell viability counter screen (AID 2060913). Note: nearly all actives have a fitted effect of over 40% in size. In short, it runs like this: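 Steps: cells plated and held 18 hrs at 37 C/5% CO2; compounds and NKH477 (0.25 uM final) added; 3 hrs incubation; reporter substrate read; CellTiter-Glo added to measure cytotoxicity by luminescence.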

Test [2] in a line: cAMP Responsive Elements (CRE) small molecule agonists, cell-based qHTS assay: qHTS cell viability counter screen (AID 2060914). Note: nearly all actives have a fitted effect of over 50% in size. In short, it runs like this: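 Cells are seeded and incubated 18 h, treated with compounds in DMSO for 3 h, read for the bla reporter, then given CellTiter-Glo; luminescence is measured after 30 min at room temperature.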
% is set by controls: 0 for no effect and ±100 for the full control effect.

Regarding `COc1cccc(Br)c1`, the Potency result in test [1] and in test [2] was “inactive” throughout.
With `C=CN1CCCCCC1=O`, the Potency entry in test [1] and in test [2] was “inactive” each time.
For `C#CC(C)N(C)C(=O)Nc1ccc(Cl)cc1` (stereo not given), the Potency entry in test [1] and in test [2] was “inactive” in each case.
Regarding `Cc1cccc([N+](=O)[O-])c1C(=O)O`, the Potency result in test [1] and in test [2] was “inactive” in each case.
For the compound `COc1ccc(CCC(=O)c2c(O)cc(O[C@@H]3O[C@H](CO)[C@@H](O)[C@H](O)[C@H]3O[C@@H]3O[C@@H](C)[C@H](O)[C@@H](O)[C@H]3O)cc2O)cc1O`, the Potency result in test [1] and in test [2] was “inactive” throughout.
In the case of `O=C(Oc1cccc2cccnc12)c1ccccc1`, the Potency result in test [1] and in test [2] was “inactive” in each case.
For the compound `O=C1CC(c2ccc(Cl)cc2)CC(=O)N1`, the Potency entry in test [1] and in test [2] was “inactive” in each case.
On to `Oc1cccc(-c2c3nc(c(-c4cccc(O)c4)c4ccc([nH]4)c(-c4cccc(O)c4)c4nc(c(-c5cccc(O)c5)c5ccc2[nH]5)CC4)C=C3)c1`, for which the Potency entry in test [1] and in test [2] was “inactive” throughout.
As to `CCOC(=O)[C@H](O)[C@@H](O)C(=O)OCC`, the Potency result in test [1] and in test [2] was “inactive” throughout.
Regarding `Nc1cc(Cl)c([N+](=O)[O-])cc1O`, the Potency result in test [1] and in test [2] was “inactive” throughout.
Consider `O=C(O)CCCCCCCCCCCBr`, for which the Potency entry in test [1] and in test [2] was “inactive” throughout.
For `C[C@H]1C[C@@H](O)CC(C)(C)C1`, the Potency entry in test [1] and in test [2] was “inactive” in each case.
As to `CC(c1cc2ccccc2s1)N(O)C(N)=O` (stereo not given), the Potency result in test [1] and in test [2] was “inactive” each time.
Regarding `OCCOc1ccc(OCCO)cc1`, the Potency result in test [1] and in test [2] was “inactive” throughout.
Consider `O=C1OC(=O)c2cccc3cccc1c23`, for which the Potency result in test [1] and in test [2] was “inactive” in each case.
On to `C=C1CC[C@H]2C[C@@H]1C2(C)C`, for which the Potency result in test [1] and in test [2] was “inactive” each time.
In the case of `Nc1nc(N)nc(-c2cc(Cl)ccc2Cl)n1`, the Potency entry in test [1] and in test [2] was “inactive” in each case.
On to `CCCCCCCCC/C=C/CC1CC(=O)OC1=O` (stereo not given), for which the Potency entry in test [1] and in test [2] was “inactive” each time.
With `CC1(C)CC(N)CC(C)(C)N1`, the Potency entry in test [1] and in test [2] was “inactive” each time.
As for `CCCCOC(=O)CO`, the Potency result in test [1] and in test [2] was “inactive” in each case.
As to `OC[C@@H](O)[C@@H](O)CO`, the Potency result in test [1] and in test [2] was “inactive” each time.
As to `CC(C)O`, the Potency entry in test [1] and in test [2] was “inactive” throughout.
`c1ccc(CCCc2ccccn2)cc1`: the Potency entry in test [1] and in test [2] was “inactive” each time.
`c1ccsc1`: the Potency entry in test [1] and in test [2] was “inactive” in each case.
`Cc1c[nH]c(=S)[nH]c1=O`: the Potency result in test [1] and in test [2] was “inactive” in each case.
As to `Cc1cccc(O)c1`, the Potency entry in test [1] and in test [2] was “inactive” in each case.
As to `C[n+]1ccn(Cc2ccccc2)c1`, the Potency entry in test [1] and in test [2] was “inactive” throughout.
`CCCCCC/C=C/C(=O)OC`: the Potency entry in test [1] and in test [2] was “inactive” in each case.
Regarding `C=CCOc1ccccc1OCC(O)CNC(C)C` (stereo not given), the Potency entry in test [1] and in test [2] was “inactive” in each case.
Regarding `Clc1nnc(Cl)c2ccccc12`, the Potency result in test [1] and in test [2] was “inactive” each time.
With `O=C(CC(=O)c1ccccc1)c1ccccc1`, the Potency entry in test [1] and in test [2] was “inactive” in each case.
On to `Cc1ccc(O)c(N)c1`, for which the Potency result in test [1] and in test [2] was “inactive” throughout.
Take `COc1cc(C=O)ccc1O`: the Potency entry in test [1] and in test [2] was “inactive” in each case.
For `O=C(O)c1cccc(Oc2ccccc2)c1`, the Potency result in test [1] and in test [2] was “inactive” each time.
In the case of `C1C[C@@H]2[C@H]3CC[C@H](C3)[C@@H]2C1`, the Potency result in test [1] and in test [2] was “inactive” throughout.
Turning to `Cc1cc(CCC(=O)OCCOCCOCCOC(=O)CCc2cc(C)c(O)c(C(C)(C)C)c2)cc(C(C)(C)C)c1O`, the Potency entry in test [1] and in test [2] was “inactive” throughout.
For `O=C(O)CCCCCCCCCC(=O)O`, the Potency entry in test [1] and in test [2] was “inactive” throughout.
On to `CC(CO)c1ccccc1` (stereo not given), for which the Potency result in test [1] and in test [2] was “inactive” each time.
On to `OCC(CO)n1cnc(-c2ccc(F)cc2)c1-c1ccnc(Oc2ccccc2)n1`, for which the Potency entry in test [1] and in test [2] was “inactive” each time.
As for `CCCCO`, the Potency entry in test [1] and in test [2] was “inactive” throughout.
For the compound `C[C@@H](O)[C@H](N)C(=O)O`, the viability change, negative = cytotoxic in test [1] is -1.62% [at 18.9 µM]. Moreover, the activity change, negative = cytotoxicity in test [2] was -10.8% [at 18.9 µM].
Consider `COC(OC)C(C)c1ccccc1` (stereo not given), for which the Potency entry in test [1] and in test [2] was “inactive” in each case.
Turning to `C#CC(O)CCC` (stereo not given), the Potency entry in test [1] and in test [2] was “inactive” in each case.
With `CC1(C)OC[C@@H]2O[C@@]3(C(=O)O)OC(C)(C)O[C@H]3[C@@H]2O1`, the Potency result in test [1] and in test [2] was “inactive” in each case.
Turning to `Cc1[nH]cnc1CN1CCc2c(c3ccccc3n2C)C1=O`, the Potency entry in test [1] and in test [2] was “inactive” throughout.
As to `Nc1nc(-c2ccccc2)c(Br)c(=O)[nH]1`, the Potency result in test [1] and in test [2] was “inactive” each time.
As to `Clc1ccc(Cn2c(CN3CCCC3)nc3ccccc32)cc1`, the Potency result in test [1] and in test [2] was “inactive” in each case.
On to `C=CC/C=C/C`, for which the Potency entry in test [1] and in test [2] was “inactive” in each case.
As for `CSc1ccc(C(=O)c2[nH]c(=O)[nH]c2C)cc1`, the Potency result in test [1] and in test [2] was “inactive” each time.
For `CCC(C(=O)OCCOCCN(CC)CC)c1ccccc1` (stereo not given), the Potency entry in test [1] and in test [2] was “inactive” each time.
Consider `CSc1ccc(/C=C2/C(C)=C(CC(=O)O)c3cc(F)ccc32)cc1`, for which the Potency result in test [1] and in test [2] was “inactive” throughout.
With `Cc1cc(N)c2cc(NC(=O)Nc3ccc4nc(C)cc(N)c4c3)ccc2n1`, the Potency result in test [1] and in test [2] was “inactive” each time.
`CC1(C)C(=O)N(Cl)C(=O)N1Cl`: the Potency entry in test [1] and in test [2] was “inactive” in each case.
On to `O=C1Nc2ccc([N+](=O)[O-])cc2C1=O`, for which the Potency entry in test [1] and in test [2] was “inactive” each time.
With `O[C@@H](COc1cccc2ncccc12)CN1CCN(C2c3ccccc3[C@@H]3[C@H](c4ccccc42)C3(F)F)CC1` (stereo not given in full), the Potency result in test [1] and in test [2] was “inactive” throughout.
As for `N[C@H](C(=O)O)[C@@H](O)c1ccc(O)c(O)c1`, the Potency entry in test [1] and in test [2] was “inactive” in each case.
As to `CCCCCCCCCC`, the Potency entry in test [1] and in test [2] was “inactive” throughout.
For `Sc1nc(S)nc(S)n1`, the Potency entry in test [1] and in test [2] was “inactive” each time.
In the case of `O=C1NC2CCCCN2C12CCN(CCCN1c3ccccc3CCc3ccc(Cl)cc31)CC2` (stereo not given), the Potency entry in test [1] and in test [2] was “inactive” in each case.
Regarding `COc1cc2nc(N3CCN(C(=O)C4CCCO4)CC3)nc(N)c2cc1OC` (stereo not given), the Potency result in test [1] and in test [2] was “inactive” each time.

Values taken from PubChem BioAssay (Tox21).
